High-throughput results as filed in PubChem.
USP8 block: human USP8 deubiquitinase inhibition; inhibition, % at 20 µM; 47,000 compounds, 4.2% hits; purified USP8, Ub-rhodamine cleavage fluorescence, 30 min
USP17 block: blocks human USP17 ubiquitin-rhodamine cleavage; purified USP17, Ub-rhodamine cleavage fluorescence, 3 h; inhibition, % at 50 µM; 47,000 compounds, 6.5% hits; A8MUK1
Target sequence (A8MUK1 whole entry, looked up): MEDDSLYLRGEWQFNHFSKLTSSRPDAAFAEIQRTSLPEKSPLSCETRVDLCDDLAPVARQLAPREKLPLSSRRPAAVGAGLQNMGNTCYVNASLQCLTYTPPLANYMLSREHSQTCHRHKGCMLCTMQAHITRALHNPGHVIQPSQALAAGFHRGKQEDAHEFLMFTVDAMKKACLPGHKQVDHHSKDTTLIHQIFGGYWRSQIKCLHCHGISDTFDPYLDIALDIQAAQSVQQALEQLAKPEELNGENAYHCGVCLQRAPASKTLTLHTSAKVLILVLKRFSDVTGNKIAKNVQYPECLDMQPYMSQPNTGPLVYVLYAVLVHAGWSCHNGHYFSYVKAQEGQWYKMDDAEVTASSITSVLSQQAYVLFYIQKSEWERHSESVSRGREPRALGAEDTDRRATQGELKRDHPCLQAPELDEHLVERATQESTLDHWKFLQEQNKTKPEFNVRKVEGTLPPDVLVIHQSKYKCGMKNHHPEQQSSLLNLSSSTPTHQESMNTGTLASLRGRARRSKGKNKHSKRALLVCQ
USP30 block: blocks human USP30 ubiquitin-rhodamine cleavage. purified USP30, Ub-rhodamine cleavage fluorescence. Q70CQ3. 47,000 compounds, 5.3% hits. AID 1645860. inhibition, % at 25 µM
* marks the source's active call; other numbers are inactive results; i = inactive; . = no result given. Compounds with a hit are over-represented: about 12% of the library has one in this group of screens. Rule as the data show it: active = inhibition above about 30%; inactive = the rest.

SMILES	USP8 block	USP17 block	USP30 block
COc1cc(C(=O)OCc2csc(-c3ccccc3)n2)cc(Cl)c1OC	-61	-13	-20
O=C(Nc1ccc2[nH]c(=O)[nH]c2c1)c1cc2ccccc2o1	42*	43*	-89
O=C(Cn1cc2c(n1)CCCCC2)NCC1CCCO1 (stereo unspecified)	11	12	18
Cc1cc(-c2cnc(N3CCCCC3)nc2C2CCN(c3cnccn3)CC2)on1	6	17	34*
Cc1cn2nnc(C(=O)NC3CCc4ccccc43)c2c(=O)[nH]1 (stereo unspecified)	64*	24	-7
Cn1ncc2c(NCc3ccccc3)nc(N3CCCCC3)nc21	-11	-6	-12
O=C(NCc1ccccn1)c1nc[nH]c1C(=O)NCc1ccc(F)cc1Cl	-135	-42	-11
COc1ccccc1NC(=O)Cn1cnc2c(cnn2-c2ccccc2C)c1=O	-14	-9	-8
O=C(O)c1cccc(Nc2c(-c3cccc(O)c3)nc3cnccn23)c1	-11	-44	-155
COc1cc2c(cc1NC(=O)c1ccc([N+](=O)[O-])cc1Cl)CCCC2	8	6	12
N#Cc1cccc(NC(=O)Cc2noc3ccccc23)c1	-6	2	0
CNc1nccnc1C1CN(C(=O)c2ccc3c(c2)OCO3)CCO1 (stereo unspecified)	3	1	9
Cn1c(=O)[nH]c(=O)c2c1nc1n(CCc3ccccc3)c(-c3ccccc3)cn21	-23	54*	50*
Cc1cccc(NC(=O)C2CN(S(C)(=O)=O)c3ccccc3O2)c1 (stereo unspecified)	0	10	3
N#Cc1cnn2ccc(-c3ccc4c(c3)CCC4)nc12	-14	34*	.
COc1ccc([N+](=O)[O-])cc1NC(=O)COC(=O)c1ccc2[nH]c3c(c2c1)CCCC3	60*	71*	60*
CCCNC(=O)c1oc2ccc3c(c2c1C)C(=O)CC1(CCCC1)O3	10	20	39*
Cn1c(CN2CCCCC2)nc2ccccc21	-2	-5	-14
Cc1ccc(Cl)cc1NC(=O)c1ccc(C(=O)c2ccccc2)cc1	0	-7	0
COc1ccccc1S(=O)(=O)N1CC[C@@H]2CN(C)[C@@H]2C1	-1	56*	18
Cc1nc(-c2ccccc2)sc1C(=O)CSc1cccc(Cl)c1Cl	17	14	36*
COc1ccc(NC(C)C(=O)N2CC(=O)Nc3ccccc32)cc1 (stereo unspecified)	19	14	13
CC(=O)Nc1ccc(NC(=O)CC2N=C(N3CCN(c4ccccc4)CC3)NC2=O)cc1 (stereo unspecified)	-6	-16	-15
N#CC1(c2ccccc2)CCN(c2ccccn2)CC1	-44	3	5
CCN1CCN(c2ccc(-c3ccc(OC)c(S(=O)(=O)N4CCCC4)c3)nn2)CC1	-5	9	1
SMILES	USP8 block	USP17 block	USP30 block
Cc1nc2ccccc2c(=O)n1Cc1ccc(-c2ccccc2)cc1	3	51*	-2
Cc1n[nH]c(C)c1C(C)C(=O)Nc1cccc(Cl)c1C (stereo unspecified)	-1	7	-69
O=C(C1CCCC1)N1CCC(c2nc3c(nnn3Cc3cccc(F)c3)c(=O)[nH]2)CC1	-6	-54	0
O=C(CN1CCCCC1)Nc1nnc(-c2ccc([N+](=O)[O-])cc2)s1	-79	38*	34*
COc1ccccc1NC(=O)CSc1nnc(-c2ccccn2)n1-c1cc(C)cc(C)c1	-10	34*	-17
COc1cc2c(=O)n(CCCC(=O)NCC3CCCO3)c(=O)n(CC(=O)c3ccc(Cl)cc3)c2cc1OC (stereo unspecified)	-14	-91	i
COc1ccccc1C(CNC(=O)c1ccc(OCC(C)C)cc1)N(C)C (stereo unspecified)	-17	-22	2
COc1cc2ncn(CC(=O)N[C@@H](Cc3ccccc3)C(=O)O)c(=O)c2cc1OC	-32	-9	0
CC1=C(C(=O)c2ccc(Cl)cc2)C(c2ccc(C)cc2)NC(=O)N1 (stereo unspecified)	0	-11	-37
COc1ccc(-c2noc(CSc3ccc(-c4ccccc4)nn3)n2)c(OC)c1	17	-3	2
CCOc1ccccc1N(C)C(=O)c1cccc2c1SCCC2=O	9	5	8
Cc1cccc(C(=O)Nc2cccc(SC(C(=O)Nc3ccc(O)c(C(=O)O)c3)c3ccccc3)c2)c1 (stereo unspecified)	88*	29	6
COc1cccc(-n2cnc3cc(C(=O)NCCc4ccccc4)ccc3c2=O)c1	54*	0	-21
CCN(CC)CCN1C(=O)C(O)=C(C(=O)c2cc3ccccc3o2)C1c1ccco1 (stereo unspecified)	-13	-4	-8
COc1cccc(C(=O)COC(=O)c2cc(=O)[nH]c3ccccc23)c1	2	37*	-26
CC(C)c1ccc(C(C(=O)NC2CCCCC2)N(C(=O)c2cnccn2)c2ccc3c(c2)OCO3)cc1 (stereo unspecified)	0	9	12
Cc1ncc(-c2nccnc2C2CCN(C(=O)c3n[nH]c4ccccc34)CC2)n1C	1	0	5
O=C(NCc1csc(-c2ccccc2)n1)c1cc(F)cc2c1OCOC2	2	33*	15
COCCCNC(=O)Cn1c(=O)n(Cc2ccc(C(=O)NCCc3ccc(OC)c(OC)c3)cc2)c(=O)c2ccccc21	-9	4	-11
COc1ccc(-c2cc3c(=O)n(CC(=O)NCc4ccccc4)ncn3n2)cc1	-31	25	43*
O=c1oc2c3c(c(Cl)cc2c2c1CCCC2)OCN(Cc1ccccc1)C3	82*	44*	-120
Cc1ccc2c(CNCCC3=CCCCC3)c(C(=O)O)n(C)c2c1	-8	-4	-4
O=C(NCc1ccc(CN2CCCC2)cc1)c1cc2ccccc2[nH]c1=O	8	65*	28
O=C(c1ccc2c(c1)OCO2)N1CCn2c(nnc2-c2cncc(Br)c2)C1	-277	-27	2
CCOC(=O)c1cc2c(ccn2C)n1CC(=O)N(Cc1ccc(OC)cc1)c1ccc(F)cc1	17	6	-200
SMILES	USP8 block	USP17 block	USP30 block
COc1cc(OC)c(NC(=O)Cn2c(=O)n(-c3ccc(CC(=O)NCC4CCCO4)cc3)c(=O)c3ccccc32)cc1Cl (stereo unspecified)	0	4	.
CCOc1cccc(-c2cc(C(=O)N3CCN(c4ncccn4)CC3)c3ccccc3n2)c1	-1	1	7
Cc1ccc2nc(C(=O)N3CCN(c4ccccn4)CC3)cn2c1	19	7	21
C[C@@H]1CO[C@@H]2C3=C(C(=O)C=CC3=O)[C@H]3OC(=O)[C@@H]4CCC5[C@@H]1CCC52C34 (stereo partly specified)	34*	80*	59*
Cc1ccc(C)c(NC(=O)CSc2cc(N3CCCCC3)ncn2)c1	0	11	41*
CCOc1cc(/C=C/C23NC(=O)CN2c2ccccc2C3(C)C)ccc1OCc1ccc(C)cc1 (stereo unspecified)	-8	-34	-237
Cc1nn(-c2ccc(F)cc2)c(Cl)c1C(=O)NC1CCCc2ccccc21 (stereo unspecified)	-7	6	-22
Cc1nn(C(F)F)c(C)c1S(=O)(=O)Nc1cnn(Cc2ccc(Cl)cc2)c1	7	-21	0
CC(C)c1nccn1CCC(=O)N1CCC2(CC1)CC1(CO2)NC(=O)c2ccccc2N1 (stereo unspecified)	-5	-5	-11
O=c1ccc(-c2cc3ccccc3o2)cn1Cc1ccccc1-c1ccccc1	84*	48*	-86
O=C(COc1ccc(F)cc1)Nc1noc(-c2ccccc2)n1	24	63*	74*
O=C(NCCN1CCOCC1)c1cn2ccnc(-c3ccccc3)c2n1	6	-2	-2
